# Assay results reported in paper PMC7862700, “An all-to-all approach to the identification of sequence-specific readers for epigenetic DNA modifications on cytosine”.
# Assays:
# Experiment in all cases: DAPPL (digital affinity profiling via proximity ligation, sequencing); 10 mM Tris-HCl pH 7.5, 50 mM NaCl, 1 mM DTT, 4% glycerol, room temperature, 30 min; GST-TFs on glutathione beads, 16-mer random dsDNA library, 0.1% formaldehyde crosslink after washing; high values mean tight binding
# FLI1 = target: T1, FLI1 (Homo sapiens, UniProt Q01543 1-452); conditions: protein: recombinant; tags: N-terminal GST; dsDNA, one strand shown
# T1 sequence: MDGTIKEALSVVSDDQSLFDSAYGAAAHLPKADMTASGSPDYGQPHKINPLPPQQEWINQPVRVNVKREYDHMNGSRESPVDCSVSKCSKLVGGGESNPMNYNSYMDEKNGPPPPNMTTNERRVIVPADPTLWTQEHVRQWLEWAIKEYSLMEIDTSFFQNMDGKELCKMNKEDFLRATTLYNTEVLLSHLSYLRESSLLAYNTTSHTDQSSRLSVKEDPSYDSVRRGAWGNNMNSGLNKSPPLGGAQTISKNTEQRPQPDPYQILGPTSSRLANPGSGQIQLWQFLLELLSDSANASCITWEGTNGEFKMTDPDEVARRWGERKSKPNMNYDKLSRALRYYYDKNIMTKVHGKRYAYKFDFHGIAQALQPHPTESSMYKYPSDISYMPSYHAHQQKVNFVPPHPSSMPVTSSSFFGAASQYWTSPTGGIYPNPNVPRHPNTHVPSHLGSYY
# Outline: (§1)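 Beads coated with glutathione captured GST-fused human transcription factors that had been expressed in yeast, and the factors were then given DNA barcodes and pooled with a tag-only sample. The pools were incubated with 200 nmole of a random double-stranded 16-mer DNA library in Tris/NaCl/DTT/glycerol buffer for 30 min at room temperature, washed, crosslinked with 0.1% formaldehyde and proximity-ligated with BsaI/T4 ligase at 37 °C for 1 h. PCR amplification and Illumina NextSeq500 sequencing came last. Binding signal is each hexamer's read frequency for a factor divided by its frequency for the tag-only sample.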
# ELK1 = target: T2, ELK1 (Homo sapiens, UniProt P19419 1-428); conditions: protein: recombinant; tags: N-terminal GST; dsDNA, one strand shown
# T2 sequence: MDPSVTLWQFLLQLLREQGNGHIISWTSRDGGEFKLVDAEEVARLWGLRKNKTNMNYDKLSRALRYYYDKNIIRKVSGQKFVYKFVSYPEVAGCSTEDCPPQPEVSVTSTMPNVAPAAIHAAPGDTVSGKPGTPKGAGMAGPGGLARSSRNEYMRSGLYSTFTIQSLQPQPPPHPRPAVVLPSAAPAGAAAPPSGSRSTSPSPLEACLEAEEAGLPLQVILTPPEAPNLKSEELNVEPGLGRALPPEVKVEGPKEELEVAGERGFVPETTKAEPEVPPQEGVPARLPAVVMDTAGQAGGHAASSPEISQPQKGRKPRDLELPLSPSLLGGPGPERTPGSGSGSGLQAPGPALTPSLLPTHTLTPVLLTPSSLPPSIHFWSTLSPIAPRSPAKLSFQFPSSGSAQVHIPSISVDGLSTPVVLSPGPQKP
# Outline: as §1
# GABPA = target: T3, GABPA (Homo sapiens, UniProt Q06546 1-454); conditions: protein: recombinant; tags: N-terminal GST; dsDNA, one strand shown
# T3 sequence: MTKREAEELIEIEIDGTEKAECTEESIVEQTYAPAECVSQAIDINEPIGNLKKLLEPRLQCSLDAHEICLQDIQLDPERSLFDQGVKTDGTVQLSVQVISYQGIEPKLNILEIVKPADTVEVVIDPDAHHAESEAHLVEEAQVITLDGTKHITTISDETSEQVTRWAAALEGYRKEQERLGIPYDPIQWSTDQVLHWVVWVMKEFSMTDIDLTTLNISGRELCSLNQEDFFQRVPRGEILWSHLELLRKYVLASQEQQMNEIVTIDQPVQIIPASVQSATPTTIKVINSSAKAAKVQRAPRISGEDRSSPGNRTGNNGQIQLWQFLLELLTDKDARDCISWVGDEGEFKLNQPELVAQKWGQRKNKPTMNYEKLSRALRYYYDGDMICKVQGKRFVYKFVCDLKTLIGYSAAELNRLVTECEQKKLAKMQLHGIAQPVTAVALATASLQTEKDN
# Outline: as §1
# ERG = target: T4, ERG (Homo sapiens, UniProt P11308 1-479); conditions: protein: recombinant; tags: N-terminal GST; dsDNA, one strand shown
# T4 sequence: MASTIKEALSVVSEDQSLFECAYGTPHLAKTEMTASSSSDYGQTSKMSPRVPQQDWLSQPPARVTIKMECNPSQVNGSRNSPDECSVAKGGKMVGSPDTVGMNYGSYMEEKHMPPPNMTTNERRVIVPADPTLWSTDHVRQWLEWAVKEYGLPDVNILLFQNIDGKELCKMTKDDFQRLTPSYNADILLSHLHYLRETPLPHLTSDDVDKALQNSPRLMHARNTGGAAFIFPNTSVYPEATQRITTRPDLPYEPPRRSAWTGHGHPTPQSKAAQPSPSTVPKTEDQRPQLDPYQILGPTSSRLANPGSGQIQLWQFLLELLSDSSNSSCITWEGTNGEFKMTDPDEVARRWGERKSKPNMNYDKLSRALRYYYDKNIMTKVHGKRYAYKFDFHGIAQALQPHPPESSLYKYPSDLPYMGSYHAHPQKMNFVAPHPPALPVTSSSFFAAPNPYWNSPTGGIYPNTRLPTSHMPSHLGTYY
# Outline: as §1
# ELF1 = ELF1 (Homo sapiens, UniProt P32519 1-619); conditions: protein: recombinant; tags: N-terminal GST; dsDNA, one strand shown
# Outline: as §1
# EHF = target: T5, EHF (Homo sapiens, UniProt Q9NZC4 1-300); conditions: protein: recombinant; tags: N-terminal GST; dsDNA, one strand shown
# T5 sequence: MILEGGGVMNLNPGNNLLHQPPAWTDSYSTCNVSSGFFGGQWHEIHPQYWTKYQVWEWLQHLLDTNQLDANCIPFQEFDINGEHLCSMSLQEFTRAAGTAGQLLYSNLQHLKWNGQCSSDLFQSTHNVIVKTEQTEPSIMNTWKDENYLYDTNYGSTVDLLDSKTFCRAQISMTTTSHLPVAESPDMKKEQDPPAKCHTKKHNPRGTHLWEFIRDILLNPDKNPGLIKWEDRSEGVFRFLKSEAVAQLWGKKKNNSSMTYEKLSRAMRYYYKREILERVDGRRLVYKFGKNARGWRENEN
# Outline: as §1
# SPI1 = SPI1 (Homo sapiens, UniProt P17947 1-270); conditions: protein: recombinant; tags: N-terminal GST; dsDNA, one strand shown
# Outline: as §1
# SPIB = SPIB (Homo sapiens, UniProt Q01892 1-262); conditions: protein: recombinant; tags: N-terminal GST; dsDNA, one strand shown
# Outline: as §1
# ELK3 = target: T6, ELK3 (Homo sapiens, UniProt P41970 1-407); conditions: protein: recombinant; tags: N-terminal GST; dsDNA, one strand shown
# T6 sequence: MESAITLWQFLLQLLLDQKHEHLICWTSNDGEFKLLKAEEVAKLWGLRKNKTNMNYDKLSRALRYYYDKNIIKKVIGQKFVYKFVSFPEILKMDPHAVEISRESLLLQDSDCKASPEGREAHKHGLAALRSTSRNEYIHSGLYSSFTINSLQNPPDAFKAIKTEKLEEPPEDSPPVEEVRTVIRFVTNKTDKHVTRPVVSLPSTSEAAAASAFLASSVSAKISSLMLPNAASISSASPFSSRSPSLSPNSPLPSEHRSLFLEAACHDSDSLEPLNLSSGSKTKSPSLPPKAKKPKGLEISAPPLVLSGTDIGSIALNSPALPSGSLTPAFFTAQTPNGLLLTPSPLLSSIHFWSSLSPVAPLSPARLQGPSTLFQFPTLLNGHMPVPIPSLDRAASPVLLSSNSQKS
# Outline: as §1
# FEV = target: T7, FEV (Homo sapiens, UniProt Q99581 1-238); conditions: protein: recombinant; tags: N-terminal GST; dsDNA, one strand shown
# T7 sequence: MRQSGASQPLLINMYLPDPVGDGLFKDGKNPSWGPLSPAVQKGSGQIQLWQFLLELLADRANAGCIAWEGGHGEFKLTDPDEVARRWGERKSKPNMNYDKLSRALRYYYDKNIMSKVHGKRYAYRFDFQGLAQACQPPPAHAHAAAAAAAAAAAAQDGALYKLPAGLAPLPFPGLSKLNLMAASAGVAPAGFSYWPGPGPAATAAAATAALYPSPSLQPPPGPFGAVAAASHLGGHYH
# Outline: as §1
# ETV5 = ETV5 (Homo sapiens, UniProt P41161 1-510); conditions: protein: recombinant; tags: N-terminal GST; dsDNA, one strand shown
# Outline: as §1
# HSF1 = HSF1 (Homo sapiens, UniProt Q00613 1-529); conditions: protein: recombinant; tags: N-terminal GST; chain copies: 3; dsDNA, one strand shown
# Outline: as §1
# SPIC = target: T8, SPIC (Homo sapiens, UniProt Q8N5J4 1-248); conditions: protein: recombinant; tags: N-terminal GST; dsDNA, one strand shown
# T8 sequence: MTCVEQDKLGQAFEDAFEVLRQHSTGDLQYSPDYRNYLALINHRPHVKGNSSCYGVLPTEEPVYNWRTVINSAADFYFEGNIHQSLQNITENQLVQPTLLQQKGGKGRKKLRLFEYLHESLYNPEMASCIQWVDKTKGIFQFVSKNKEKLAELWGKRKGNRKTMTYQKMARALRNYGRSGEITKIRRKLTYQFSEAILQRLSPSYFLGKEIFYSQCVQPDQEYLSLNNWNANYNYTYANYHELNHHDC
# Outline: as §1
# ELF4 = ELF4 (Homo sapiens, UniProt Q99607 1-663); conditions: protein: recombinant; tags: N-terminal GST; dsDNA, one strand shown
# Outline: as §1
# ELK4 = target: T9, ELK4 (Homo sapiens, UniProt P28324-2 1-405); conditions: protein: recombinant; tags: N-terminal GST; dsDNA, one strand shown
# T9 sequence: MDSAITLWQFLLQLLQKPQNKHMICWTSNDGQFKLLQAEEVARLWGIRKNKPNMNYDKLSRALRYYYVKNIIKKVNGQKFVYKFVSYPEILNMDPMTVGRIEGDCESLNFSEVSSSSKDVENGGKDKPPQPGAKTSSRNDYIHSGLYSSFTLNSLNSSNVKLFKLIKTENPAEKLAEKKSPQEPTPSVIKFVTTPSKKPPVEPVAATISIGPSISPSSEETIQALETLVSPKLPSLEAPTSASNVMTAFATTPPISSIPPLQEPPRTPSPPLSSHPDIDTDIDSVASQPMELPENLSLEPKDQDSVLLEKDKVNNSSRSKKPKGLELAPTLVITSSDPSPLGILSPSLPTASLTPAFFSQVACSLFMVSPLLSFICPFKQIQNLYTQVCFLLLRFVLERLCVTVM
# Outline: as §1
# ETV2 = target: T10, ETV2 (Homo sapiens, UniProt O00321 1-342); conditions: protein: recombinant; tags: N-terminal GST; dsDNA, one strand shown
# T10 sequence: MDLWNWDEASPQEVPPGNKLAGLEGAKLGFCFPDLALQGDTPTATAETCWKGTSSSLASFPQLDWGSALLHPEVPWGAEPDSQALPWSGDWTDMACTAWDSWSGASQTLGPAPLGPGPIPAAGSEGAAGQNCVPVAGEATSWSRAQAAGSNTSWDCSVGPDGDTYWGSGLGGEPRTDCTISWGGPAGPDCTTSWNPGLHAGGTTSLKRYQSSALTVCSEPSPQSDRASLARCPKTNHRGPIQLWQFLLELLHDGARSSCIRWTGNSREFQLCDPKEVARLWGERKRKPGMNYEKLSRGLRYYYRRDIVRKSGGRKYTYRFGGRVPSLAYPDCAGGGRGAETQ
# Outline: as §1
# ELF3 = target: T11, ELF3 (Homo sapiens, UniProt P78545 1-371); conditions: protein: recombinant; tags: N-terminal GST; dsDNA, one strand shown
# T11 sequence: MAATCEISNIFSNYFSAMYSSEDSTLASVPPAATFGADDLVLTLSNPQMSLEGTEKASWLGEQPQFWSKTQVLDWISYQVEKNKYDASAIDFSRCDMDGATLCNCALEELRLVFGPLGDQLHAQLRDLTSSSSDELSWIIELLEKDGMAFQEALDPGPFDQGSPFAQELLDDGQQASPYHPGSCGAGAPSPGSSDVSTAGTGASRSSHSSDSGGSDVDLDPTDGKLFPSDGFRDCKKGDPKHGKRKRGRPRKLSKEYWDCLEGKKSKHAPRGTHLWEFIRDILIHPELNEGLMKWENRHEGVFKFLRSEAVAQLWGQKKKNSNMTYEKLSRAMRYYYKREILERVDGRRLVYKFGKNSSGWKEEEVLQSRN
# Outline: as §1
# CRX = CRX (Homo sapiens, UniProt O43186 1-299); conditions: protein: recombinant; tags: N-terminal GST; dsDNA, one strand shown
# Outline: as §1
# ETV1 = ETV1 (Homo sapiens, UniProt P50549 1-477); conditions: protein: recombinant; tags: N-terminal GST; dsDNA, one strand shown
# Outline: as §1
# Chain of ETV5 (P41161 whole entry): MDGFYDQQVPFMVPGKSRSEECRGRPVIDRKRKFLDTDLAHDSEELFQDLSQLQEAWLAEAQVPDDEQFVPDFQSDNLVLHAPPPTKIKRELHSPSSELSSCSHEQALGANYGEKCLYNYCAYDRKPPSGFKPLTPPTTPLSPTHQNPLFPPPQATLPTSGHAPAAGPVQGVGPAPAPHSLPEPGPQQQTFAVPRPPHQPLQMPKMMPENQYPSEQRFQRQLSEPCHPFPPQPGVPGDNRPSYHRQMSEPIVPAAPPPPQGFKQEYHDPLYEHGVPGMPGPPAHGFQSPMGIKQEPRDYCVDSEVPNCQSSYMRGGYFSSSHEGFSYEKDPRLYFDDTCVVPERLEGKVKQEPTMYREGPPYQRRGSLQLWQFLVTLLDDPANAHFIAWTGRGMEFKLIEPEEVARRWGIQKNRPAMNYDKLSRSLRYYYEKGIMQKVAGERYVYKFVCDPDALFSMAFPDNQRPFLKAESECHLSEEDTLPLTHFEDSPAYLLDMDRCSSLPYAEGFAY
# Chain of ELF4 (Q99607 whole entry): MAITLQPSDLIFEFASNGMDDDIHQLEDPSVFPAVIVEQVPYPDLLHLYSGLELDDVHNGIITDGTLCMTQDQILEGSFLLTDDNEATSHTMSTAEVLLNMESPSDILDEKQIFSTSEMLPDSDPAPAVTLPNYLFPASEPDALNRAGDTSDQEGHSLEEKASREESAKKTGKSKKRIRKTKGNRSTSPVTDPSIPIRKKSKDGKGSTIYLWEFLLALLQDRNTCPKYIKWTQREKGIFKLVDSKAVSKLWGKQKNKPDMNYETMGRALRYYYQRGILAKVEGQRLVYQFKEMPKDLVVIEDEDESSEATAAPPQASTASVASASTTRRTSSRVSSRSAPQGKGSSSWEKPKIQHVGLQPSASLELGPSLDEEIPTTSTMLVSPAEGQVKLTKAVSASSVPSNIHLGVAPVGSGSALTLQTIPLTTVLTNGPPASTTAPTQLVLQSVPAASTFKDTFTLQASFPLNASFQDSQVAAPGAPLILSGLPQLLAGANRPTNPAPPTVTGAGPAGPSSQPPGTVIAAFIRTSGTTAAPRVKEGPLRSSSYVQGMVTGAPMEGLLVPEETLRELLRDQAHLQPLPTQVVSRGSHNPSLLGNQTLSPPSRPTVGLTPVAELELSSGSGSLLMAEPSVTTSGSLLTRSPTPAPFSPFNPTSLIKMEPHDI
# Chain of HSF1 (Q00613 whole entry): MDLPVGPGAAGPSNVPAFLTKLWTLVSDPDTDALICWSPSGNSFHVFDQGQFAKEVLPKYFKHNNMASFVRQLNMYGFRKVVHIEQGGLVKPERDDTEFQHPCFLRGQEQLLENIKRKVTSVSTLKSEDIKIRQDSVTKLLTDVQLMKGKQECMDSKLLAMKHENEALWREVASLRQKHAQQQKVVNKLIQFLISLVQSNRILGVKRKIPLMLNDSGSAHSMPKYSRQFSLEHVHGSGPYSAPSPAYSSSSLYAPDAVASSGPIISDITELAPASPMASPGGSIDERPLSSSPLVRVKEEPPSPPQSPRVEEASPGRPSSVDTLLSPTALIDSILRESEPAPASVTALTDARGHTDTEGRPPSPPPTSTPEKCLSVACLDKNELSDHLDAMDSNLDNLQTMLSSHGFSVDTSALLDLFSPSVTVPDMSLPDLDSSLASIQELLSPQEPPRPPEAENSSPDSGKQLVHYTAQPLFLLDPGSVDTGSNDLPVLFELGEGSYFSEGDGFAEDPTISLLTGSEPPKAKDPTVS
# Chain of SPIB (Q01892 whole entry): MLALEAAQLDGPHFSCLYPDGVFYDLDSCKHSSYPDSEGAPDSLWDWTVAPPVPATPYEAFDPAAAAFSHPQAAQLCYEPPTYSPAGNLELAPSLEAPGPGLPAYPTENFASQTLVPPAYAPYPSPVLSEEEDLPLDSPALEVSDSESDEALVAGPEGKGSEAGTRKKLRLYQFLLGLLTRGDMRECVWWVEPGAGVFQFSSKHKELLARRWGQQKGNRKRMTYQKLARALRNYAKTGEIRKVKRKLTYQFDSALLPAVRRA
# Chain of ELF1 (P32519 whole entry): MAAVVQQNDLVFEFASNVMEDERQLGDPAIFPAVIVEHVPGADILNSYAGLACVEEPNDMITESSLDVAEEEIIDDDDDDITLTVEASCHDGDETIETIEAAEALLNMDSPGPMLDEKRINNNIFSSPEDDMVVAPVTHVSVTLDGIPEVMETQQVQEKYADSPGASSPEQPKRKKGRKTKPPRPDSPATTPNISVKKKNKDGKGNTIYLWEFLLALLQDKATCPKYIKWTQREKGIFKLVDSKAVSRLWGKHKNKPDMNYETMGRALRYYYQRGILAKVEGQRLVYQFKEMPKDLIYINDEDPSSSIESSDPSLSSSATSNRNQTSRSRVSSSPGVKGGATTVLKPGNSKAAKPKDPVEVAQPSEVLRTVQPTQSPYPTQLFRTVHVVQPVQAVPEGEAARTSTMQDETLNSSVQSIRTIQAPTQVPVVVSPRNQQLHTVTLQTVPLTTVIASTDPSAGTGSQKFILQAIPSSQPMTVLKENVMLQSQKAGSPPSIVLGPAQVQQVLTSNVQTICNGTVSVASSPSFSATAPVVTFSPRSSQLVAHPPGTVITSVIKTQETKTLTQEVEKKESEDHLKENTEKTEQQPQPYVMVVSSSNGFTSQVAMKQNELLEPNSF
# Chain of ETV1 (P50549 whole entry): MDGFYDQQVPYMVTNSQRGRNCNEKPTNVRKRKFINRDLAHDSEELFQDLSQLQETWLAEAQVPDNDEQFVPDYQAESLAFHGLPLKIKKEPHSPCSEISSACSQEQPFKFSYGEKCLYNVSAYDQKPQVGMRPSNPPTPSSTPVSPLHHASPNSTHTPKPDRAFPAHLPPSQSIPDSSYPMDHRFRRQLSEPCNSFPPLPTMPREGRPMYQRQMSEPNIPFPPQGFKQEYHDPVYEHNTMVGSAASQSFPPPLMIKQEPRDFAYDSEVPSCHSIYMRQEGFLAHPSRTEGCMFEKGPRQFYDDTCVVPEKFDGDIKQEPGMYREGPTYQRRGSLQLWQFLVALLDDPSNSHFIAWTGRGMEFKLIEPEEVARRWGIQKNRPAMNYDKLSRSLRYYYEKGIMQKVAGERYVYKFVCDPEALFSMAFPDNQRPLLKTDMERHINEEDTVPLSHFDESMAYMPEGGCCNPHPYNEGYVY
# Chain of CRX (O43186 whole entry): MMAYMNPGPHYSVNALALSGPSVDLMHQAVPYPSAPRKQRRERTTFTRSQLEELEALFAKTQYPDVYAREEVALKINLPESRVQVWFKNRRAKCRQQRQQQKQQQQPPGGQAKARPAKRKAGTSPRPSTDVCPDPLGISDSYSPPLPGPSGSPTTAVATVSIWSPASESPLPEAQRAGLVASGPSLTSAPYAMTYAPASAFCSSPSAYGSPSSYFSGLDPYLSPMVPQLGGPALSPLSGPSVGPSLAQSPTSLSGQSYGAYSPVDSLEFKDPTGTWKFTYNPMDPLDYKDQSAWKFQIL
sequence,measurement,setting,value
AATATC,binding signal,FLI1,"1.53 fold enrichment (6-mer frequency, TF over GST control)"
same,binding signal,ELK1,"1.55 fold enrichment (6-mer frequency, TF over GST control)"
same,binding signal,GABPA,"1.66 fold enrichment (6-mer frequency, TF over GST control)"
same,binding signal,ERG,"1.66 fold enrichment (6-mer frequency, TF over GST control)"
same,binding signal,ELF1,"1.55 fold enrichment (6-mer frequency, TF over GST control)"
same,binding signal,EHF,"1.44 fold enrichment (6-mer frequency, TF over GST control)"
same,binding signal,SPI1,"1.51 fold enrichment (6-mer frequency, TF over GST control)"
same,binding signal,SPIB,"1.52 fold enrichment (6-mer frequency, TF over GST control)"
same,binding signal,ELK3,"1.49 fold enrichment (6-mer frequency, TF over GST control)"
same,binding signal,FEV,"1.56 fold enrichment (6-mer frequency, TF over GST control)"
same,binding signal,ETV5,"1.53 fold enrichment (6-mer frequency, TF over GST control)"
same,binding signal,HSF1,"1.49 fold enrichment (6-mer frequency, TF over GST control)"
same,binding signal,SPIC,"1.49 fold enrichment (6-mer frequency, TF over GST control)"
same,binding signal,ELF4,"1.44 fold enrichment (6-mer frequency, TF over GST control)"
same,binding signal,ELK4,"1.48 fold enrichment (6-mer frequency, TF over GST control)"
same,binding signal,ETV2,"1.73 fold enrichment (6-mer frequency, TF over GST control)"
same,binding signal,ELF3,"1.55 fold enrichment (6-mer frequency, TF over GST control)"
same,binding signal,CRX,"1.55 fold enrichment (6-mer frequency, TF over GST control)"
same,binding signal,ETV1,"1.56 fold enrichment (6-mer frequency, TF over GST control)"
